In the library only some 1.8% were active in any assay of this set; here they are far more common.
PAD4 FP inh = PAD4 (human) enzyme inhibition | recombinant PAD4, RCA probe fluorescence polarization | Q9UM07 | AID 485272 | 0.41% of 330,000 active | inhibition, % at 6.36 µM;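 active = percent inhibition above a cutoff equal to the mean of all tested compounds plus 3 SD, cut at about 15% in these data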;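 also: 0% = PAD4 with RCA probe and DMSO and 100% = probe without PAD4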
Target sequence (Q9UM07 whole entry, looked up): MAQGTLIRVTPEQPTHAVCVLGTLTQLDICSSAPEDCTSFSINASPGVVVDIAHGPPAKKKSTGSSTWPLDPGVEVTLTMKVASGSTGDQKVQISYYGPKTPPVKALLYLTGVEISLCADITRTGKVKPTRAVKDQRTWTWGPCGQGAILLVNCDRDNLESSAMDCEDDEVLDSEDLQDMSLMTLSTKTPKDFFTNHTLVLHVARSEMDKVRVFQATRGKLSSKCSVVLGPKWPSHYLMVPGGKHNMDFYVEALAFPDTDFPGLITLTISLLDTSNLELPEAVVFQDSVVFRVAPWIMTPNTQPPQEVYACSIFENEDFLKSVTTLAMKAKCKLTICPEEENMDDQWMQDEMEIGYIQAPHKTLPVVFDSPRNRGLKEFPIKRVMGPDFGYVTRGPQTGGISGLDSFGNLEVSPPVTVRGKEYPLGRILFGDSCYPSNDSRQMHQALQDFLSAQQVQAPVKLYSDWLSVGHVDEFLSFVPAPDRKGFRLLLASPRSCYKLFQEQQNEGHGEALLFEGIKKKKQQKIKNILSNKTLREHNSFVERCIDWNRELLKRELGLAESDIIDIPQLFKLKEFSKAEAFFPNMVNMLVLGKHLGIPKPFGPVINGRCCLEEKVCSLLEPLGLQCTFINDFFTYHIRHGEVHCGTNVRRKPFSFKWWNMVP
Fam108B counter = counter-screen for RBBP9 inhibitors: inhibitors of mouse Fam108B; inhibition, % at 9.51 µM; recombinant Fam108B, FP-Rh probe fluorescence polarization; 0.33% of 300,000 active; AID 1947;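 active = inhibition above the screen mean inhibition plus 3 SD, computed separately per campaign, cut at about 18% in these data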;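 also: inhibitors lower polarization as less probe binds the enzyme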
LYPLA2 counter = counter-screen for PME1 inhibitors: inhibitors of human LYPLA2 | O95372 | recombinant LYPLA2, FP-Rh probe fluorescence polarization | inhibition, % at 5.9 µM | 0.38% of 320,000 active;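 active = inhibition above the screen-wide mean plus 3 SD, limit set per campaign, cut at about 26% in these data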;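 also: 0% = LYPLA2 with DMSO and 100% = wells lacking LYPLA2 enzyme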
LYPLA1 counter = blocks human lysophospholipase 1, a PME1 counter-screen; inhibition, % at 5.9 µM; recombinant LYPLA1, FP-Rh probe fluorescence polarization; O75608; AID 2174; 0.16% of 320,000 active;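 active = inhibition above the mean of all tested compounds plus 3 SD, set per campaign, cut at about 14% in these data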;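 also: inhibitors block serine hydrolase probe labeling of LYPLA1 so polarization falls; 0% = enzyme with DMSO and 100% = wells lacking LYPLA1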
GSTO1 counter = blocks human GSTO1 in RBBP9 counter-screen | P78417 | recombinant GSTO1, activity-based probe fluorescence polarization | inhibition, % at 5.96 µM | 1.1% of 300,000 active;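 active = inhibition above the campaign mean inhibition plus 3 SD, cut at about 35% in these data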;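 also: 0% = GSTO1-1 with DMSO and 100% = wells lacking GSTO1-1 enzyme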
PME-1 primary = blocks human protein phosphatase methylesterase 1; Q9Y570; recombinant PME-1, FP-Rh probe fluorescence polarization; inhibition, % at 5.9 µM; 0.53% of 320,000 active;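 active = inhibition above the campaign mean of all compounds plus 3 SD, cut at about 26% in these data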;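 also: competitive labeling of PME-1 active site by serine hydrolase directed probe; 0% = PME-1 with DMSO and 100% = wells lacking PME-1 enzyme; inhibitors block probe labeling so polarization falls and inhibition rises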
GSTO1 inh conf = GSTO1 (human) inhibition, confirmation. shares compounds with GSTO1 counter. recombinant GSTO1, probe fluorescence polarization. inhibition, % at 5.96 µM. 54% of 2,400 active;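 active = inhibition above the primary screen's cutoff, its mean inhibition plus 3 SD, cut at about 35% in these data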;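 also: loss of polarization as inhibitors block binding of rhodamine sulfonate ester activity probe; 0% = GSTO1 with DMSO and 100% = wells lacking GSTO1 enzyme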
GSTO1 recomb ABPP = blocks recombinant human glutathione S-transferase omega 1; 30% of 130 active; recombinant GSTO1, gel ABPP SE-Rh probe fluorescence; inhibition, % at 1 µM; shares compounds with GSTO1 counter;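 active = inhibition of the enzyme GSTO1 above about 75%, limit read from the data; inactive = inhibition below that limit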
Starred values were filed as active, the others as inactive; x = no result shown.

SMILES	PAD4 FP inh	Fam108B counter	LYPLA2 counter	LYPLA1 counter	GSTO1 counter	PME-1 primary	GSTO1 inh conf	others
COc1ccccc1NCC(=O)N/N=C/c1c(O)ccc2ccccc12	-4	7	3	-2	18	18	x
CC1CC(C)(C)Nc2ccc(OC(=O)c3ccco3)cc21 (stereo unspecified)	0	3	4	-1	43*	17	5
CC1CC(C)CN(C(=O)CN2C(=O)NC3(CCCCCCC3)C2=O)C1 (stereo unspecified)	0	x	0	3	x	4	x
CC(=NCCCn1ccnc1)c1c(-c2ccccc2)[nH]n(-c2nc3ccccc3s2)c1=O	1	4	-5	-4	57*	-4	5
CN(CC(=O)Nn1cnnc1)S(=O)(=O)c1ccc(Br)cc1	0	-2	1	0	6	0	x
Cc1nn(CC(=O)Nc2c(F)c(F)cc(F)c2F)c(=O)c2cccn12	-3	0	4	0	-3	2	x
Cc1ccc(NC2=C(Cl)C(=O)c3ccccc3C2=O)cc1	2	10	10	-1	85*	21	85*
O=C1C(=Cc2ccco2)C(=O)c2ccccc21	-2	7	8	0	38*	3	27
Cn1nc([N+](=O)[O-])c(C(C#N)c2ccccn2)c(Cl)c1=O (stereo unspecified)	4	7	0	2	8	8	x
Cc1cc2nc(CCl)cc(=O)n2[nH]1	3	4	-4	-1	104*	1	93*	GSTO1 recomb ABPP=54
Cc1ccccc1NC(=O)C(Cl)=C(Cl)Cl	2	-2	-5	-1	44*	-5	24
O=C(O)C1Cc2ccccc2CN1C(=O)CCl (stereo unspecified)	-10	4	0	-3	70*	-10	98*	GSTO1 recomb ABPP=82*
Cc1c(Cl)cccc1NC(=O)CNC(=O)CCS(=O)(=O)c1ccc(F)cc1	-6	x	-6	0	x	-2	x
O=c1ccc2cc(S(=O)(=O)N3CCOCC3)ccc2o1	3	0	1	-1	42*	1	1
CCn1c(SCC(=O)N(C)C)nc2cc(S(=O)(=O)N3CCCCC3)ccc21	-1	-1	5	1	12	2	x
CC(=O)Nc1cn(-c2ccccc2)nc1-c1ccccc1	-4	-2	-5	-2	5	-9	x
O=C1Nc2ccc([N+](=O)[O-])cc2OC1CCN1CCN(Cc2ccccc2)CC1 (stereo unspecified)	1	-1	15	-1	6	-4	x
CCCCCn1c(=O)c2ccccc2n2c(CCl)nnc12	0	-2	0	1	84*	-3	95*	GSTO1 recomb ABPP=63
O=C(O)c1cc(NN=Nc2cccc(S(=O)(=O)O)c2)cc([N+](=O)[O-])c1	0	3	3	2	1	-2	x
CCN(CC)c1ccc2c(c1)CCCN2	1	2	5	6	42*	1	5
Nc1c(C(=O)NCc2ccco2)c2nc3ccccc3nc2n1CCc1ccc(F)cc1	37*	7	-7	-6	75*	8	58*
CC1=NN(c2ccc(Br)cc2)C(=O)/C1=C/c1cccs1	12	6	11	-2	45*	8	17
CN(C)c1ccc(NS(=O)(=O)c2ccc(-c3csnn3)cc2)cc1	5	1	0	3	39*	11	30
O=C1C=C(NCCN2CCOCC2)C(=O)c2cnccc21	41*	12	2	-4	84*	12	82*
O=C(Cn1ncn2nc(-c3ccccc3)cc2c1=O)NCc1ccccn1	-4	2	3	1	5	1	x
SMILES	PAD4 FP inh	Fam108B counter	LYPLA2 counter	LYPLA1 counter	GSTO1 counter	PME-1 primary	GSTO1 inh conf	others
COc1ccc(C(CNC(=O)COc2cccc(C(F)(F)F)c2)N2CCCC2)cc1 (stereo unspecified)	6	x	1	1	x	2	x
Cc1nc2ccccc2c(=O)n1/N=C/c1ccccc1O	4	-1	4	-2	-1	-16	x
CCC(NC(=O)c1cc(COc2ccc(C)nc2)on1)c1ccc(C)cc1 (stereo unspecified)	-6	-4	-1	4	-1	6	x
C(=N\N1CCN(Cc2ccccc2)CC1)/c1ccc(-c2ccccc2)cc1	5	-2	3	0	5	-5	x
Cc1cccc(N2CCC(N=CN(C)C)=N2)c1	-3	-2	6	7	-2	1	x
O=C(Nc1ccnc(-c2cccnc2)n1)c1cccs1	-5	-3	-4	-3	8	-4	x
COc1cccc2[nH]c(C(=O)NC(C)c3ccccc3)cc12 (stereo unspecified)	-5	1	-1	-4	-1	0	x
Cc1ccc(O)c(N=CC2=C(O)c3ccccc3C2=O)c1	4	16	-4	0	68*	34*	26
COc1ccc(C(C(=O)NC(C)(C)C)N(C(=O)CCC(=O)Nc2cc(C)on2)c2cc(C)cc(C)c2)cc1 (stereo unspecified)	-3	-3	3	2	-1	2	x
COc1ccc(-c2noc(CCC(=O)N3CCN(c4cccc(OC)c4)CC3)n2)cc1	-2	x	x	x	x	x	x
O=[N+]([O-])c1ccc(-c2ccc(C=Nc3cccc4ccccc34)o2)cc1	24*	-2	3	0	63*	-2	5
CCOC(=O)c1ccc(-c2c(-c3ccccc3OC)sc3cc4c(cc23)OCO4)cc1F	-6	x	0	1	x	-4	x
O=C(Cn1c(=O)oc2ccccc21)Nc1ccccc1C(F)(F)F	5	-1	2	-1	4	-4	x
CC1=CC(C)(C)N(C(=O)CCl)c2ccccc21	4	-2	-4	3	65*	-11	58*	GSTO1 recomb ABPP=31
CCOc1ccc(N(CCCCO)C(=S)NC(=O)c2ccc(C)c(Br)c2)cc1	-4	-5	9	0	47*	3	11
Oc1ccc(-c2csc(-c3cccnc3)n2)cc1O	5	-4	0	-2	59*	-6	6
O=C(c1[nH]ncc1-c1cccc(Br)c1)C1CO1 (stereo unspecified)	6	-3	3	3	82*	1	90*	GSTO1 recomb ABPP=71
Cc1ccc(C2=NN(C(=O)CCl)C(c3cccs3)C2)o1 (stereo unspecified)	7	-3	10	4	99*	4	96*
